# Lassa entry inh: qHTS for Inhibitors of binding or entry into cells for Lassa Virus. Lassa virus pseudotype entry inhibition, cell reporter. Potency, µM (series often up to 37.9 µM), without a hit: at the top dose activity change, negative = inhibition, most hits filed as inhibitors. hit rate 1.2% among 300,000; calls by dose curve; tested in HEK293 cells; further: potency means the concentration at half of the fitted maximal effect; nearly all actives have a fitted effect of over 50% in size
# FBPA Giardia inh: qHTS Assay for Inhibitors of Fructose-1,6-bisphosphate Aldolase from Giardia Lamblia | Potency, µM (highest dose often 59.6 µM), without a hit: at the top dose activity, negative = inhibition, actives largely listed as inhibitors | A8B2U2 | AID 2451, 2010 | purified Giardia FBPA | hit rate 0.71% among 290,000; further: potency means the concentration at half of the fitted maximal effect; nearly all actives have a fitted effect of over 55% in size
# Target sequence (A8B2U2 whole entry, looked up): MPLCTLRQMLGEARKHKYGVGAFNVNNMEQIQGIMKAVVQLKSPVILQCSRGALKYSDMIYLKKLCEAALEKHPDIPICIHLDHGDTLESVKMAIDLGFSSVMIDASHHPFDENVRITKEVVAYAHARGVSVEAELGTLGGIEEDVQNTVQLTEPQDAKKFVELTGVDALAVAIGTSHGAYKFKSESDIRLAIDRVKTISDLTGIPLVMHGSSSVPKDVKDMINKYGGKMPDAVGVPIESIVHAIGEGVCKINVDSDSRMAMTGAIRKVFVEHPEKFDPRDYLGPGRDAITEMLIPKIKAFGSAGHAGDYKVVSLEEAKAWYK
#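 Giardia FBPA (40 nM reagent) was preincubated 10 min at RT with compound (up to 57.5 uM final), then substrate plus GAPDH/TPI/NAD/arsenate coupling system with diaphorase/resazurin was added; resorufin fluorescence (525/598 nm) was read after 20 min.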
# HCMV antiviral: qHTS Assay for inhibitors of the human cytomegalovirus (HCMV); HFF cells, HCMV-luciferase reporter, 72 h; hits give low values; activity change, negative = inhibition, % at 57.5 µM; hit rate 4.5% among 410,000; AID 1259415, 2018; in the data active means activity change below about -60%; inconclusive means no clear call, values can overlap the other calls; inactive means above about -39%
#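 Two compound doses tested in HFFs infected with HCMV-luciferase, MOI 1 PFU/cell, 72 h at 37C. Lysate luminescence read with OneGlo; data normalized against buffer-only and 10uM Salinomycin inhibitor controls.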
# HCV inh: qHTS Assay for Inhibitors of Hepatitis C Virus (HCV); hit rate 3.4% among 340,000; Huh7.5.1 HCVcc-Cre infection, luciferase reporter, 44 h; AID 651820, 2012; Potency, µM (series often up to 41.8 µM), without a hit: at the highest dose activity change, negative = inhibition, hits mostly inhibitors; further: potency means the concentration at half of the fitted maximal effect
#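 After 44 h co-culture of compound, cells and HCVcc-Cre (~0.5 moi), substrate is added for 15 min at room temperature and luciferase measured over 15 sec. Cells were seeded at 1,000/well and pre-cultured 4 h.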
# MARV entry inh: qHTS for inhibitors of binding or entry into cells for Marburg Virus; hit rate 1.8% among 300,000; Potency, µM (series often up to 37.8 µM), for inactives: at the highest dose activity change, negative = inhibition, usual class: inhibitors; Marburg virus pseudotyped entry inhibition, cell reporter; calls by dose curve; tested in HEK293 cells; further: potency means the concentration at half of the fitted maximal effect
# FMDV inh: High Throughput Screening for Foot and Mouth Disease Virus Antivirals. Potency, µM (highest dose often 57.9 µM), inactives show at the highest dose activity change, negative = inhibition, hits mostly inhibitors. FMDV antiviral cell-based qHTS. AID 1159524, 2015. hit rate 1.2% among 410,000; calls by dose curve; tested in HEK293T cells; further: read-out not given here; potency means the concentration at half of the fitted maximal effect; nearly all actives have a fitted effect of over 45% in size
# * marks the source's active call; other numbers are inactive results; ? = inconclusive; / = not tested or not shown; [ ] = another dose, or the depositor's remark. Hits are enriched below; roughly 8.3% of the tested compounds scored in any of these assays. Unless noted, the call rests on the fitted dose curve; in most records, active means well fitted curve in the direction sought with a large enough effect; inconclusive means small, poorly fitted or top-dose-only effect, or another doubt; inactive means no such curve, though single readings can be large; an effect the other way counts as inactive or inconclusive. On the % scale 0 is the no-effect control and ±100 the full control effect.
SMILES,Lassa entry inh,FBPA Giardia inh,HCMV antiviral,HCV inh,MARV entry inh,FMDV inh
CC1CCC(C(C)C)C(OC(=O)Cn2c(-c3ccc(Br)cc3)[n+](C)c3ccccc32)C1 (centres undefined),?,5%,-99*,?,?,?
CN(c1ccccc1)S(=O)(=O)c1ccc(C(=O)Nc2cccc(S(=O)(=O)N3CCOCC3)c2)cc1,/,/,-95*,/,/,?
O=C(O)c1ccc(CN2CCCCC2)o1,16%,0%,-68*,14%,1%,/
COc1ccc(CN2CCC(CNS(=O)(=O)c3cccc(C(F)(F)F)c3)CC2)cc1,/,6%,-37,11µM*,?,-19%
COc1cccc(NC(=O)c2nnn(Cc3ccc(OC)c(Br)c3)c2N)c1,-7%[46.1 µM],/,2,/,-7%[46.1 µM],4%
Cc1ccc2occ(CC(=O)N3CCN(c4cccc(Cl)c4)CC3)c2c1,-15%[46.1 µM],/,-71*,/,28%[46.1 µM],-22%
COc1cc2ncnc(NCc3ccc(Cl)cc3)c2cc1OC,/,8%,-78*,-18%,/,0%
CC(=O)/C=C\C1[C@]2(C)CCCC(C)(C)C2CC[C@@]1(C)O (some centres undefined),/,-1%,/,/,/,-5%
CCC(Sc1nc2ncccc2o1)C(=O)Nc1ccc(OC)c(OC)c1 (centres undefined),?,/,30,/,/,-17%
COc1cc(-c2cc(C)c3cccc(OC)c3n2)cc2c1OCCN(C(=O)CCn1ccc(C)n1)C2,/,/,/,/,/,-21%
COc1ccccc1NC(=O)Cn1nc(-c2ccc(Cl)cc2)c2ccccc2c1=O,1%,5%,?,10µM*,-27%[46.1 µM],2%
CC(C)(C)NCC(O)COc1ccccc1C1CCCC1 (centres undefined),/,/,-78*,?,/,-22%
Cc1ccccc1[C@@H](OCCN(C)C)c1ccccc1,/,-4%[21.7 µM],/,/,-36%,/
Oc1ccccc1/C=N/NC(=S)NC1CC2C=CC1C2 (centres undefined),?,16%,?,-24%,?,67%
Fc1ccc(-c2cn(-c3ccccc3)c3[n+]2CCS3)cc1,-27%[46.1 µM],3%,-25,?,2%[46.1 µM],-20%
CC(C)(C)c1ccc(OCc2ccc(C(=O)N/N=C/c3ccc(O)c(O)c3)cc2)cc1,?,-21%,2,5.6µM*,?,?
O=C(COc1ccc2c(-c3ccccc3)cc(=O)oc2c1)N[C@@H](Cc1c[nH]c2ccc(O)cc12)C(=O)O,/,27%,19,?,/,-1%
CN1CCc2c(cc(O)c(O)c2Cl)C(c2cccc(Cl)c2)C1 (centres undefined),/,-4%,/,/,?,/
CCOc1ccc(C=C2SC(=O)N(CCN)C2=O)cc1,/,0%,/,/,/,/
O=[N+]([O-])c1ccc(S(=O)(=O)Nc2ncccn2)cc1,/,-10%,-22,-2%,/,-15%
O=C(c1ccncc1)N1CCC2(CCN(Cc3nccs3)CC2)CC1,/,-5%,/,/,/,0%
C[C@@H](NC(=O)c1ncn2c1c(=O)[nH]c1ccc(Br)cc12)c1ccccc1,/,/,-100*,/,/,0%
CC(=O)NCCNC(=O)c1ccc2c(=O)n(CCc3ccccc3)c(=O)[nH]c2c1,?,/,13,/,?,30%
COc1ccc(C2c3cccn3CCN2S(=O)(=O)c2ccc([N+](=O)[O-])cc2)cc1 (centres undefined),-4%[46.1 µM],/,-8,/,/,-30%
Cc1cc(C)c(NC(=O)CS(=O)CC(=O)Nc2ccc(-n3cnnn3)c(C)c2)c(C)c1 (centres undefined),?,16%,-69*,2%,?,-12%
CNC(=S)NCc1ccc2[nH]c3c(c2c1)CCCC3,/,-22%,-67*,-6%,/,2%
CCCOc1ccc(/C=N/Nc2ccccn2)cc1OC,23%,2%,20,?,?,58%
COc1ccc(Nc2cc3[nH]c(-c4ccc(C(=O)N(C)C)cc4)cc3cn2)c(OC)c1,/,/,38,/,/,/

# Screening data deposited in PubChem BioAssay by National Center for Advancing Translational Sciences (NCATS).
